# Screens deposited in PubChem by National Center for Advancing Translational Sciences (NCATS).
# Hits are enriched below; roughly 4.7% of the tested compounds scored in any of these assays.
# D1 PAM: Potentiators of Human D1 Dopamine Receptor: qHTS; D(1A) dopamine receptor (Homo sapiens), P21728; HEK293 TREx D1 cells, calcium flux, dopamine EC20 potentiation; potentiation, % at 10 µM; hit rate 0.036% among 360,000; in the data active = potentiation above about 30%; note: 0% is about no effect
# D1 antagonist: Antagonist of Human D 1 Dopamine Receptor: qHTS; HEK293 TREx D1 cells, calcium flux, dopamine EC80; active compounds read low; activity change, negative = inhibition, % at 10 µM; hit rate 3.2% among 360,000; in the data active = activity change below about -30%; note: % is set by controls: 0 for no effect and ±100 for the full control effect
#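 Tetracycline-induced HEK293 Trex D1 cells, force-coupled to calcium, dye-loaded; compounds added and read 180 s, then EC80 dopamine added and calcium flux tracked kinetically another 180 s.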
# TRHR agonist: qHTS for Small Molecule Agonists and Allosteric Enhancers of Human TRH Receptor: Primary Screen for Agonists | Thyrotropin-releasing hormone receptor (Homo sapiens), P34981 | TRHR cells, calcium flux fluo-8, FDSS agonist mode | activation, % at 2 µM | hit rate 0.18% among 360,000 | AID 493084, 2011; note: 0% is about no effect
# Target sequence (P34981 whole entry, looked up): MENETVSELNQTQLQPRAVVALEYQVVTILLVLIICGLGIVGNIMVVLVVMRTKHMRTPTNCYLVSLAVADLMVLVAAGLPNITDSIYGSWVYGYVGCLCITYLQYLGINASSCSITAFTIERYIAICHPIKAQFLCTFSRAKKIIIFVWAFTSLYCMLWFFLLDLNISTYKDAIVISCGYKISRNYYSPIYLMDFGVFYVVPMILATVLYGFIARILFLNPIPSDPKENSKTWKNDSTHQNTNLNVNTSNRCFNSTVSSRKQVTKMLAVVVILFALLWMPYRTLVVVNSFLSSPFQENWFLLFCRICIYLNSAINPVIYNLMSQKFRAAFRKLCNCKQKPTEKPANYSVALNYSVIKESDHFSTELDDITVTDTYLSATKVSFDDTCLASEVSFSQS
#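 Read-out: compound-evoked intracellular calcium rise in TRHR cells, fluo-8 dye, kinetic FDSS fluorescence at 1 s/cycle following a 10-cycle baseline. Cells cultured overnight before dye loading (30 min–1.5 h, RT).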
# TRHR enhancer: qHTS for Small Molecule Agonists and Allosteric Enhancers of Human TRH Receptor: Primary Screen for Enhancers | Thyrotropin-releasing hormone receptor (Homo sapiens), P34981 | TRHR cells, fluo-8 calcium fluorescence, EC20 TRH enhancement | enhancement, % at 2 µM | hit rate 0.66% among 360,000 | AID 493056, 2011; in the data active = enhancement above about 30%; note: 0% is about no effect
#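 Enhancer read-out: after compound pinning and an initial kinetic agonist-mode read, an EC20 of TRH (10 nM final) was injected and fluo-8 calcium signal (Ex 480/Em 530) followed at 1 s/cycle for 100 cycles in TRHR-expressing cells.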
# D1 agonist: Allosteric Agonists of the Human D1 Dopamine Receptor: qHTS | D(1A) dopamine receptor (Homo sapiens), P21728 | HEK293 T-REx D1 cells, calcium flux, agonist mode | activation, % at 2 µM | hit rate 1% among 360,000; note: 0% is about no effect
#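 Agonism was scored from calcium flux recorded over 180 s (1 read/s) after pintool compound addition, following a 10-cycle baseline. Cells were inducible force-coupled HEK293 TREx D1, plated overnight at 30 C and loaded with no-wash calcium dye.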
# * hit, by the source's call; / = no result given; ! = a repeat was not active. Cut-off read from the data, not from the text of the source, unless noted: active = activation above about 30%; inactive = the rest.
SMILES,D1 PAM,D1 antagonist,TRHR agonist,TRHR enhancer,D1 agonist
CC(=O)N1CCC(N(CCN2CCOCC2)C(=S)Nc2ccc(C)cc2)CC1,-1.8,-2.0,0.9,-0.8,1.5
CCc1ccc(/C=C/C(=O)c2ccc(N3CCOCC3)cc2)cc1,-6.8,-0.4,1.5,-3.3,4.9
NC(=O)c1ccc(NC(=O)COC(=O)CCC(=O)c2ccc(Cl)cc2)cc1,-7.0,-31.2*,0.3,0.9,2.2
CCN(C(=O)Cn1c(=O)oc2cc(Cl)ccc21)c1cccc(C(F)(F)F)c1,2.6,10.9,-0.2,-6.4,2.5
C=CCOC(=O)C1=C(C)NC(SC)=C(C#N)C1c1cccs1 (centres undefined),-5.8,-20.1,-0.7,-9.8,-0.1
CN(C)c1ccc(NC(=O)Cn2c(SCc3ccc(F)cc3)nc3cccnc32)cc1,-2.8,2.3,0.4,-2.9,1.8
COc1ccc(-c2nn(CC(=O)NCc3ccccc3)c3c2cnc2ccc(F)cc23)cc1,-2.5,-13.2,-0.7,0.2,3.2
COc1ccc(CNC(=O)CCc2c(C)nn(-c3ccc(N4CCOCC4)nn3)c2C)cc1,-8.2,-1.3,-0.7,22.9,-0.1
O=C(COc1ccc(S(=O)(=O)NC2CCCCC2)cc1)N1CCN(c2ccc(F)cc2)CC1,-7.8,-30.3*,0.7,-1.1,9.9
Cc1ccc2c(c1)C1CN(C)CCC1N2C(=O)c1ccc(Cl)c(S(=O)(=O)N2CCOCC2)c1 (centres undefined),-4.5,-44.9*,0.5,-2.0,2.0
Cc1cc(C)n(Cc2ccc(C(=O)Nc3cccc(Br)c3)o2)n1,-2.5,-28.4,0.3,-7.4,38.1*
COc1ccc(CCNC(=O)CN(c2ccccc2OC)S(=O)(=O)c2ccc(C)cc2)cc1,5.4,-36.0*!,0.2,-5.1,37.1*!
CCc1cccc(C)c1NC(=O)NC1COc2ccccc2C1 (centres undefined),1.4,-1.1,-0.7,4.4,0.5
COc1ccc(-n2nc(C(=O)Nc3ccc(C)cn3)c3c4ccccc4n(C)c3c2=O)cc1,3.2,6.2,0.8,1.4,-1.8
Oc1ccc(N=Nc2n[nH]c(-c3ccccc3)n2)cc1,1.2,-0.2,-0.1,7.9,0.0
NC(=O)c1cc2ccc(O)cc2oc1=NCc1ccccc1,-7.8,-16.6,26.2,0.4,150.3*
CCc1ccc(-c2nc(CN3CCC(C(=O)NCc4ccccc4OC)CC3)c(C)o2)cc1,-6.1,-16.9,0.4,12.2,40.7*
Nc1nc(N)c(S(=O)(=O)c2ccccc2)c(Nc2ccccc2)n1,-0.9,12.5,-2.9,13.7,-0.7
COc1ccc(C2(c3ccc(OC)cc3)NC(=O)N(CC(=O)Nc3ccc(OC(F)F)cc3)C2=O)cc1,-6.1,8.6,2.8,-1.9,12.1
CCOC(=O)c1c(C)[nH]c(C)c1C(=O)COC(=O)/C=C/c1ccc(OC(F)F)cc1,33.2*,2.7,0.1,1.4,1.9
CCOC(=O)c1c(C)[nH]c(C)c1S(=O)(=O)N(C)CC(=O)NCc1cccc(Br)c1,-1.9,-35.9*!,-0.3,-4.8,1.4
COc1cc(/C=N/NC(=O)c2ccc(CSc3nc4ccccc4[nH]3)cc2)cc(OC)c1OC,-9.9,-33.5*,-0.6,3.9,10.9
COC(=O)c1cc(S(=O)(=O)N2CCN(c3ccccc3F)CC2)c[nH]1,-4.2,-1.4,0.5,-2.3,8.5
Cc1cc2c(s1)c1cnn(Cc3c(F)cc(F)cc3F)c(=O)c1n2C,3.1,4.0,0.2,-2.3,0.0
CC(C)c1nc2c(c(=O)c3ccccc3n2C)c(=O)n1CCc1ccccc1,14.4,6.2,12.7,-11.4,92.9*
SMILES,D1 PAM,D1 antagonist,TRHR agonist,TRHR enhancer,D1 agonist
CN1CCN(/N=C/c2ccc(Br)cc2)CC1,-7.8,-33.3*,0.5,-4.7,13.2
O=C(COC(=O)c1cc2c(s1)CCCC2)Nc1ccc(Cl)cn1,-4.8,4.8,-1.3,-2.4,2.7
Cc1ccc(C(=O)N/C(=C\c2cccs2)C(=O)NC2CCCCC2)cc1,-0.8,4.7,0.8,39.9*,1.7
Cc1ccc(Sc2c(C)nn(C(C)(C)C)c2OC(=O)CC(C)C)cc1,8.1,21.1,1.1,0.7,7.7
Cc1cccc(N(CC(=O)NCCSCc2cccc(Cl)c2)S(=O)(=O)c2ccccc2)c1C,-0.6,-11.7,3.5,-16.4,30.9*
COc1cccc(C(=O)/C=C/Nc2ccc(S(=O)(=O)Nc3ccc(C(C)=O)cc3)cc2)c1,-6.4,-34.4*,0.4,1.6,3.4
COc1cccc(CNC(=O)c2cc3c(s2)-c2c(C)cccc2OC3)c1,-7.8,-36.5*,0.3,14.1,2.5
CCN(CC)C(=O)CS(=O)(=O)CC(=O)Nc1cc(OCCOC)c(Cl)cc1Cl,1.1,-54.8*,-1.1,-1.1,1.2
CCOC(=O)C(C)N1C(=O)S/C(=C/c2cc(C)n(-c3ccccn3)c2C)C1=O (centres undefined),-2.3,-45.1*,1.3,4.1,1.5
COc1ccc(NC(=O)C2CCN(S(=O)(=O)c3ccc4c(c3)CCCC(=O)N4)CC2)cc1OC,-4.6,-20.6,-0.1,-7.5,2.4
O=C(NCCCN1CCN(c2ccccc2F)CC1)C1CCN(S(=O)(=O)N2CCOCC2)CC1,-10.3,-87.7*,-0.3,7.7,8.8
CC(C)(C)OC(=O)N1CCC(c2c(C(=O)Nc3ccc4c(c3)OCCO4)cnn2-c2ccc(Cl)cc2)CC1,2.6,17.7,1.1,4.3,3.7
O=C(NNC(=O)c1ccccc1O)c1ccc(Cl)c(S(=O)(=O)N2CCc3ccccc32)c1,0.6,-33.2*,0.3,-5.6,9.3
COc1ccc(S(=O)(=O)n2cccc2)c(OC)c1,4.0,11.7,-0.1,32.3*,6.4
CCOc1ccccc1NC(=O)Cn1c(=O)n(CCCCC(=O)NCCCOC)c(=O)c2ccccc21,-0.8,5.6,-0.9,4.3,-1.9
CC(=O)Nc1ccc(NC(=O)c2ccccc2C)cc1,5.5,5.8,-0.4,2.1,-1.3
CC(Sc1nnc(-c2cccnc2)n1-c1ccccc1F)C(=O)N1CCCc2ccccc21 (centres undefined),2.4,0.9,0.0,37.0*,2.5
Cc1oc2ncn(C)c(=O)c2c1C(=O)NCCCN1CCCC(C)C1 (centres undefined),9.2,7.0,1.4,15.9,0.8
COc1ccccc1N(C)S(=O)(=O)c1ccc(C(=O)N(C)Cc2ccc(OC(F)F)cc2)cc1,-0.1,-41.4*,0.7,-7.6,18.6
FC(F)Sc1ccc(NC(=S)NCc2ccccc2)cc1,-13.2,-31.7*,0.6,-3.4,16.1
CN1CCN(c2ccc(NC(=O)c3ccc(Oc4ccccc4)cc3)cc2)CC1,/,-58.4*,-0.9,0.1,11.0
COc1cc(OC)cc(C(=O)NC(=S)Nc2cccnc2)c1,-5.5,-4.5,-0.9,1.7,1.1
CC(C)c1ccc(O)c(NC(=S)NC(=O)c2ccc3c(c2)OCO3)c1,-9.1,-65.8*,0.2,-1.8,5.3
